In PubChem BioAssay (NCI) one finds growth inhibition data, which are given here for ten compounds.

A short description of test [1]: NCI Yeast Anticancer Drug Screen. Data for the rad50 strain (AID 155).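 Note: 0% = growth of vehicle-only cultures of the same strain.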 The note with it: S. cerevisiae rad50 strain growth inhibition, active compounds read high. The gist of the method: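 Compounds were tested on a yeast strain with an engineered DNA damage repair alteration; the reported value is growth inhibition normalised to vehicle treatment.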
A short description of test [2]: NCI Yeast Anticancer Drug Screen. Data for the mec2-1 strain (AID 157). The note with it: S. cerevisiae mec2-1 strain, active compounds read high. The essentials: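 Test agents were screened against the mec2-1 yeast strain, with defined DNA repair or cell cycle alteration. Growth was scored as inhibition against vehicle-only controls.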
Test [3] is described as follows: NCI Yeast Anticancer Drug Screen. Data for the sgs1 mgt1 strain (AID 161).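 Note: 0% = growth of cultures given vehicle only.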 The settings on record: S. cerevisiae sgs1 mgt1 strain, active compounds read high. The essentials: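 Read-out: growth inhibition vs vehicle controls. Cells: mutant yeast strain deficient in DNA damage repair.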
Test [4] in a line: NCI Yeast Anticancer Drug Screen. Data for the cln2 rad14 strain (AID 165).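 Note: 0% = growth equal to vehicle treated cultures.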 The settings on record: S. cerevisiae cln2 rad14 strain, active compounds read high. The gist of the method: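 Growth of compound-exposed yeast (cln2 rad14 genotype) measured and expressed as inhibition relative to vehicle.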
A short description of test [5]: NCI Yeast Anticancer Drug Screen. Data for the bub3 strain (AID 167). The note with it: S. cerevisiae bub3 mutant strain, active compounds read high. The essentials: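 Growth of a checkpoint-deficient yeast mutant is measured after compound exposure. Values represent inhibition relative to vehicle.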
A short description of test [6]: NCI Yeast Anticancer Drug Screen. Data for the mlh1 rad18 strain (AID 175). The note with it: S. cerevisiae mlh1 rad18 strain growth inhibition, active compounds read high. The gist of the method:
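In this whole-cell yeast screen, a strain with altered DNA damage repair is challenged with compound, and its growth is measured against matched vehicle-treated controls.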

[7] abbreviates: at 5.0 µM (retest, dose inferred, filed as 0.5).
The mark [8] stands for this setting: at 50.0 µM (retest, dose inferred, filed as 5.0).

About 79,000 compounds went through this panel and 15% of them were active in at least one assay; those are over-represented in the sample as a whole. Unmarked numbers belong to inactive results. The source made the active and inactive calls. Cut-off read from the data, not from the text of the source: active = growth inhibition above about 70%; inactive = the rest.

`FC(F)(F)COP1(OCC(F)(F)F)=NP(OCC(F)(F)F)(OCC(F)(F)F)=NP(c2ccccc2)(c2ccccc2)=N1`: the growth inhibition in test [1] (setting [7]) is 0%; in test [1] (setting [8]), -4%; in test [1] (at 50.0 µM), 25.9%; in test [2] (setting [7]), -1%; in test [2] (setting [8]), -1%; in test [2] (at 50.0 µM), 25.4%. For the same compound, the growth inhibition in test [3] (setting [7]) is 3%; in test [3] (setting [8]), -1%; in test [3] (at 50.0 µM), 38.1%; in test [4] (setting [7]), 2%; in test [4] (setting [8]), -6%; in test [4] (at 50.0 µM) it was 2.45%. The growth inhibition in test [5] (setting [7]) is -5%; in test [5] (setting [8]), -8%; in test [5] (at 50.0 µM), -3.05%; in test [6] (setting [7]) it was 11%; in test [6] (setting [8]), 0%; in test [6] (at 50.0 µM) it was 56.1%.

With `c1ccc2c(c1)CCc1[nH]c3c(c1-2)-c1ccccc1CC3`, the growth inhibition in test [1] (setting [7]) was 24%; in test [1] (setting [8]), 94% (active); in test [1] (at 50.0 µM), 87.5% (active); in test [2] (setting [7]), 16%; in test [2] (setting [8]), 96% (active); in test [2] (at 50.0 µM), 91.2% (active). The growth inhibition is 21% in test [3] (setting [7]); 94% (active) in test [3] (setting [8]); 90.4% (active) in test [3] (at 50.0 µM); 62% in test [4] (setting [7]); 95% (active) in test [4] (setting [8]); 88.4% (active) in test [4] (at 50.0 µM). The growth inhibition was 69% in test [5] (setting [7]); 94% (active) in test [5] (setting [8]); 89.8% (active) in test [5] (at 50.0 µM); 31% in test [6] (setting [7]); 91% (active) in test [6] (setting [8]); 86.3% (active) in test [6] (at 50.0 µM).

As for `Cc1ccc(C)c(NC(=O)/C(=N\NC(N)=S)C(C#N)c2ccccc2)c1` (stereo not given), the growth inhibition in test [1] (setting [7]) is 5%; in test [1] (setting [8]), 13%; in test [1] (at 50.0 µM) it was -14.3%; in test [2] (setting [7]), 6%; in test [2] (setting [8]), 6%; in test [2] (at 50.0 µM), 12.8%. For the same compound, the growth inhibition in test [3] (setting [7]) was 2%; in test [3] (setting [8]) it was 12%; in test [3] (at 50.0 µM) it was 15.6%; in test [4] (setting [7]), -1%; in test [4] (setting [8]), -4%; in test [4] (at 50.0 µM), 28%. Further, the growth inhibition is 10% in test [5] (setting [7]); 2% in test [5] (setting [8]); 5.75% in test [5] (at 50.0 µM); 1% in test [6] (setting [7]); 6% in test [6] (setting [8]); 69.2% in test [6] (at 50.0 µM).

Regarding `O=C(CCc1c[nH]c2ccccc12)c1ccccc1O`, the growth inhibition is 2% in test [1] (setting [7]); 5% in test [1] (setting [8]); 17.5% in test [1] (at 50.0 µM); -1% in test [2] (setting [7]); 14% in test [2] (setting [8]); 22.1% in test [2] (at 50.0 µM). Besides, the growth inhibition in test [3] (setting [7]) was 5%; in test [3] (setting [8]), 16%; in test [3] (at 50.0 µM), 59.3%; in test [4] (setting [7]), -13%; in test [4] (setting [8]) it was -18%; in test [4] (at 50.0 µM) it was -21.4%. In addition, the growth inhibition in test [5] (setting [7]) was 2%; in test [5] (setting [8]), 14%; in test [5] (at 50.0 µM), 73.8% (active); in test [6] (setting [7]) it was -5%; in test [6] (setting [8]) it was 12%; in test [6] (at 50.0 µM), 43.4%.

With `O=S(=O)(CCCl)Cc1ccccc1`, the growth inhibition is -145% in test [1] (setting [7]); -144% in test [1] (setting [8]); 5.2% in test [1] (at 50.0 µM); -45% in test [2] (setting [7]); -39% in test [2] (setting [8]); -0.4% in test [2] (at 50.0 µM). The growth inhibition was -61% in test [3] (setting [7]); -37% in test [3] (setting [8]); 14% in test [3] (at 50.0 µM); -50% in test [4] (setting [7]); -50% in test [4] (setting [8]); 10.7% in test [4] (at 50.0 µM). Also, the growth inhibition in test [5] (setting [7]) was -69%; in test [5] (setting [8]), -66%; in test [5] (at 50.0 µM), 10.7%; in test [6] (setting [7]), -144%; in test [6] (setting [8]) it was -100%; in test [6] (at 50.0 µM), 10.8%.

On to `ON(C(=Nc1ccc(Cl)cc1)c1ccccc1)c1ccccc1`, for which the growth inhibition in test [1] (setting [7]) was -10%; in test [1] (setting [8]), 98% (active); in test [1] (at 50.0 µM), 98% (active); in test [2] (setting [7]) it was 7%; in test [2] (setting [8]), 99% (active); in test [2] (at 50.0 µM) it was 99.2% (active). Further, the growth inhibition in test [3] (setting [7]) is -5%; in test [3] (setting [8]), 99% (active); in test [3] (at 50.0 µM), 99% (active); in test [4] (setting [7]), -11%; in test [4] (setting [8]), 98% (active); in test [4] (at 50.0 µM), 99.2% (active). The growth inhibition in test [5] (setting [7]) was 7%; in test [5] (setting [8]), 98% (active); in test [5] (at 50.0 µM), 98.8% (active); in test [6] (setting [7]), 9%; in test [6] (setting [8]), 99% (active); in test [6] (at 50.0 µM), 99% (active).

`CCO[Si](CC)(OCC)OCC`: the growth inhibition in test [1] (setting [7]) was -3%; in test [1] (setting [8]), 2%; in test [1] (at 50.0 µM), 27.1%; in test [2] (setting [7]), -6%; in test [2] (setting [8]), -3%; in test [2] (at 50.0 µM) it was 4.4%. Besides, the growth inhibition in test [3] (setting [7]) is 4%; in test [3] (setting [8]), 3%; in test [3] (at 50.0 µM), -12.2%; in test [4] (setting [7]) it was 0%; in test [4] (setting [8]), 3%; in test [4] (at 50.0 µM), 81.1% (active). Besides, the growth inhibition is -3% in test [5] (setting [7]); 6% in test [5] (setting [8]); -6% in test [5] (at 50.0 µM); -2% in test [6] (setting [7]); 3% in test [6] (setting [8]); 31.8% in test [6] (at 50.0 µM).

Turning to `COc1ccc(C(=O)CCc2c[nH]c3ccccc23)c(O)c1`, the growth inhibition in test [1] (setting [7]) was 2%; in test [1] (setting [8]), 43%; in test [1] (at 50.0 µM) it was -1.85%; in test [2] (setting [7]) it was -9%; in test [2] (setting [8]) it was 22%; in test [2] (at 50.0 µM), 13.8%. The growth inhibition was 11% in test [3] (setting [7]); 46% in test [3] (setting [8]); 36% in test [3] (at 50.0 µM); 22% in test [4] (setting [7]); 72% (active) in test [4] (setting [8]); 14.2% in test [4] (at 50.0 µM). In addition, the growth inhibition is 12% in test [5] (setting [7]); 79% (active) in test [5] (setting [8]); 23.5% in test [5] (at 50.0 µM); -9% in test [6] (setting [7]); 79% (active) in test [6] (setting [8]); -13.3% in test [6] (at 50.0 µM).

For the compound `CC1(c2ccc(Cl)cc2)OC(=O)c2c1ccc1ccccc21` (stereo not given), the growth inhibition was 13% in test [1] (setting [7]); 55% in test [1] (setting [8]); 97.7% (active) in test [1] (at 50.0 µM); -1% in test [2] (setting [7]); 53% in test [2] (setting [8]); 93.6% (active) in test [2] (at 50.0 µM). Further, the growth inhibition was 7% in test [3] (setting [7]); 55% in test [3] (setting [8]); 98% (active) in test [3] (at 50.0 µM); 2% in test [4] (setting [7]); 47% in test [4] (setting [8]); 88.8% (active) in test [4] (at 50.0 µM). For the same compound, the growth inhibition was 22% in test [5] (setting [7]); 52% in test [5] (setting [8]); 97.8% (active) in test [5] (at 50.0 µM); -1% in test [6] (setting [7]); 75% (active) in test [6] (setting [8]); 96% (active) in test [6] (at 50.0 µM).

Regarding `c1ccc([P+](CCCCCC[P+](c2ccccc2)(c2ccccc2)c2ccccc2)(c2ccccc2)c2ccccc2)cc1`, the growth inhibition in test [1] (setting [7]) was 61%; in test [1] (setting [8]), 85% (active); in test [1] (at 50.0 µM) it was 81.7% (active); in test [2] (setting [7]), 46%; in test [2] (setting [8]), 94% (active); in test [2] (at 50.0 µM) it was 84.8% (active). In addition, the growth inhibition was 38% in test [3] (setting [7]); 97% (active) in test [3] (setting [8]); 83.3% (active) in test [3] (at 50.0 µM); 36% in test [4] (setting [7]); 68% in test [4] (setting [8]); 78.2% (active) in test [4] (at 50.0 µM). Besides, the growth inhibition was 43% in test [5] (setting [7]); 77% (active) in test [5] (setting [8]); 86.6% (active) in test [5] (at 50.0 µM); 52% in test [6] (setting [7]); 94% (active) in test [6] (setting [8]); 81.7% (active) in test [6] (at 50.0 µM).
